Bioassay records as filed in PubChem BioAssay.
In the library only some 2.9% were active in any assay of this set; here they are far more common.
HSF-1 act – increases HSF-1 driven luciferase reporter signal. NIH3T3-HGL HSF-1 luciferase reporter, MG132, 8 h; 100% = twice DMSO control signal. activation, % at 9 µM. 300,000 compounds, 1.7% hits;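 active means mean replicate activation of at least 50% with a set share of replicates each reaching 50%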
S1P3 antagonist – antagonists of human S1P3 receptor | CHO S1P3 NFAT-BLA reporter, FRET fluorescence, antagonist mode | Q99500 | inhibition, % at 4.98 µM | 170,000 compounds, 0.27% hits;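 active means inhibition above the plate cutoff, the mean inhibition of test wells on that plate plus 3 SD, cut at about 28% in these data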;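 further: cells challenged with S1P at its EC80 of 0.8 µM; blue over green emission ratio from cleaved BLA substrate after 4 h stimulation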
Target sequence (Q99500 whole entry, looked up): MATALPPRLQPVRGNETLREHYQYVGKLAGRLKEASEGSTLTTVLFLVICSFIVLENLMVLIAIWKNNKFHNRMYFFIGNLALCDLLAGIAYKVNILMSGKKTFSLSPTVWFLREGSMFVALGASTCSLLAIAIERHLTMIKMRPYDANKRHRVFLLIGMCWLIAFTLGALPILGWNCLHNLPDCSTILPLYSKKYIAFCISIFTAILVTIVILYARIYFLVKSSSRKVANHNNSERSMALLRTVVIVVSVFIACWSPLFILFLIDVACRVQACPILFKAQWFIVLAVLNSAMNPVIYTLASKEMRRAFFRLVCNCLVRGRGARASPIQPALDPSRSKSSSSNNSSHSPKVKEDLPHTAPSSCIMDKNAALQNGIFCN
HSF1 inhib – HSF1 inhibition; 300,000 compounds, 0.77% hits; NIH3T3-HGL HSE-luciferase, MG132-induced, luminescence 8 h; active compounds read low; activity change, negative = inhibition, % at 7.5 µM (by protocol);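 active means more than half of replicate wells show activity change below -50%, luminescence cut by over half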;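 further: luciferase reports HSF-1 transcriptional activity via heat shock element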
S1P4 ag – human S1P4 receptor agonism; O95977; S1P4-expressing cell line, agonist reporter assay; activation, % at 4.98 µM; 220,000 compounds, 0.35% hits; in the data active means activation above about 11%
Hsp70 activator – switches on Hsp70 transcription; 200,000 compounds, 0.04% hits; AID 1203; HeLa Hsp70 promoter luciferase reporter, luminescence; scaled: vehicle 0, proteasome-inhibitor control 100%; activation, % at 10 µM;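 active means activation above the mean across all tested compounds plus 3 SD, cutoff set per campaign, cut at about 5.5% in these data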
S1P4 antagonist – blocks the human S1P4 receptor | O95977 | S1P4-expressing cells, antagonist mode, reporter read-out | inhibition, % at 4.98 µM | 220,000 compounds, 0.26% hits | AID 1510; in the data active means inhibition above about 29%
Large screens that a line does not name were inactive.

Cc1ccc(S(=O)(=O)CCC(=O)Nc2ccc(Br)cc2)cc1	HSF1 inhib -67 (no result: S1P3 antagonist, S1P4 ag, Hsp70 activator, S1P4 antagonist)
CCCC1CCc2c(sc(N)c2C(N)=O)C1 (stereo not given)	none (no result: S1P3 antagonist)
O=C(O)c1cccc(Cn2c(Cl)c(/C=N/NC(=O)c3ccco3)sc2=O)c1	none (no result: S1P3 antagonist, S1P4 ag, Hsp70 activator, S1P4 antagonist)
Cc1oc(C(=O)O)cc1COc1ccc2c3c(c(=O)oc2c1C)CCC3	HSF1 inhib -60 (no result: S1P3 antagonist)
O=C(Nc1ccc(Cl)cc1)c1ccc2c(c1)OCO2	HSF-1 act 60
CC1CCCN(C(=O)CSc2nnc(-c3cccs3)o2)C1 (stereo not given)	none (no result: S1P3 antagonist, S1P4 ag, Hsp70 activator, S1P4 antagonist)
COc1cc(-c2nc(CN3CCN(c4ncccn4)CC3)c(C)o2)ccc1F	none
N/C(=N\OC(=O)c1ccco1)c1ccccc1	HSF-1 act 54.6 (no result: S1P3 antagonist)
Cc1cc(C)c2c(c1)/C(=N/NS(=O)(=O)c1ccccc1)CCC2	none (no result: S1P3 antagonist)
COc1ccc(-c2cc(=Nc3ccc(C(=O)O)cc3)c3cc(C)ccc3o2)cc1	HSF-1 act 57
COc1ccc(C(C)=O)cc1CN1C(=O)NC(c2ccccc2)(c2ccccc2)C1=O	none (no result: S1P3 antagonist, S1P4 ag, Hsp70 activator, S1P4 antagonist)
O=C(Oc1cccc2cccnc12)c1ccc(Br)o1	HSF-1 act 66
O=C(CCS(=O)(=O)c1ccccc1)Nc1ccc(-c2nc3ccccc3s2)cc1	HSF-1 act 58
CCN(CC)CCCn1c2c(c(SCC(=O)Nc3ccc4c(c3)OCO4)nc1=O)CCC2	none (no result: S1P3 antagonist, S1P4 ag, Hsp70 activator, S1P4 antagonist)
N#Cc1cc(C(=O)c2ccccc2O)cn(-c2ccc(Cl)cc2)c1=O	none
O=C(CSc1nc2c(c(=O)n1-c1ccc(Cl)cc1)SCC2)NCC1CCCO1 (stereo not given)	none (no result: S1P3 antagonist)
O=C(Nc1ccccc1)c1nc2ccccc2s1	HSF-1 act 59
O=C1c2ccccc2C(Nc2ccccc2)N1c1ccc(Cl)cn1 (stereo not given)	none (no result: HSF-1 act, S1P3 antagonist, HSF1 inhib)
CS(=O)(=O)Oc1ccc2c(c1)O/C(=C\C=C\c1ccccc1)C2=O	HSF-1 act 109 (no result: Hsp70 activator)
COc1ccc2c(c1)C(=O)C(=O)N2	none
Cc1cccc(/C=C(\c2nc3ccccc3[nH]2)S(=O)(=O)c2ccccc2)c1	HSF-1 act 344
O=C(O)[C@@H]1Cc2ccccc2N1	none (no result: Hsp70 activator)
CCN(CC(=O)Nc1ccccc1C(F)(F)F)C(=O)CN1C(=O)NC(C)(c2ccccc2)C1=O (stereo not given)	none (no result: S1P3 antagonist, S1P4 ag, Hsp70 activator, S1P4 antagonist)
COc1ccc(NC(=O)C2CCCN2C(=O)NC2CCCCC2)c(OC)c1 (stereo not given)	none (no result: S1P3 antagonist, S1P4 ag, Hsp70 activator, S1P4 antagonist)
CCOc1ccc(C2(C)CC(=O)N(C)C2=O)cc1 (stereo not given)	none (no result: S1P3 antagonist, S1P4 ag, Hsp70 activator, S1P4 antagonist)
O=C(Nc1ccc2nsnc2c1)N1CCCCCC1	none (no result: S1P3 antagonist)
CCOc1ccc(N=c2oc3cc(O)ccc3cc2C(=O)NCC2CCCO2)cc1 (stereo not given)	none (no result: S1P3 antagonist)
C(=N\Nc1nc2ccccc2[nH]1)/c1ccccc1	HSF-1 act 199.1
CC1CCCN(C(=S)Nc2ccc(Nc3ccccc3)cc2)C1 (stereo not given)	HSF-1 act 93
Cn1c(CCC(=O)OCC(=O)Nc2ccc(Oc3ccccc3)cc2)nc(=O)c2ccccc21	HSF-1 act 55.3
Cc1c(/C(O)=C2/C(=O)C(=O)N(Cc3cccnc3)C2c2cccs2)cnn1-c1ccccc1 (stereo not given)	HSF1 inhib -64
COc1cc(C(=O)NC2CCN(Cc3nnnn3Cc3cccs3)CC2)cc(OC)c1OC	HSF1 inhib -68 (no result: S1P3 antagonist)
Clc1nnc(N/N=C/c2ccccc2)c2ccccc12	none (no result: S1P3 antagonist)
Fc1ccc(/C=N/Nc2nc3ccccc3[nH]2)cc1F	HSF-1 act 95.1
Nn1c(SCC(=O)NCC2CCCO2)nnc1-c1ccc(OC(F)F)cc1 (stereo not given)	none (no result: S1P3 antagonist, S1P4 ag, Hsp70 activator, S1P4 antagonist)
Cc1ccc(NC(=O)COC(=O)c2ccc([N+](=O)[O-])o2)cc1S(=O)(=O)N1CCCCCC1	none
CCCCNC(=S)NNC(=O)c1csc2ccccc12	HSF-1 act 131 (no result: S1P3 antagonist)
Cc1c(C)c2ccc(OCC(=O)Nc3ccccn3)c(C)c2oc1=O	HSF1 inhib -88 (no result: S1P3 antagonist, S1P4 ag, Hsp70 activator, S1P4 antagonist)
O=C(Cn1c(=O)c2cccn2c2ccccc21)Nc1cc(F)ccc1F	HSF1 inhib -57 (no result: S1P3 antagonist, S1P4 ag, Hsp70 activator, S1P4 antagonist)
C=CS(=O)(=O)c1sc(Cl)c(N2CCOCC2)c1[N+](=O)[O-]	HSF-1 act 74.2
